# According to PubChem BioAssay (NCI):
# About 79,000 compounds went through this panel and 15% of them were active in at least one assay; those are over-represented in the sample as a whole. A number with no mark means an inactive call. Active and inactive are the calls of the source. Cut-off read from the data, not from the text of the source: active = growth inhibition above about 70%; inactive = the rest.
# Assays:
# [1] = NCI Yeast Anticancer Drug Screen. Data for the rad50 strain (AID 155);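 note: 0% = growth of vehicle-only cultures of the same strain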; details: S. cerevisiae rad50 strain growth inhibition, hits give high values
# Procedure, shortened: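 Genetically altered yeast (DNA repair pathway); compound treatment; growth inhibition vs vehicle ctrl.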
# [2] = NCI Yeast Anticancer Drug Screen. Data for the mec2-1 strain (AID 157); details: S. cerevisiae mec2-1 strain, hits give high values
# Procedure, shortened: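 Test agents were screened against the mec2-1 yeast strain, with defined DNA repair or cell cycle alteration. Growth was scored as inhibition against vehicle-only controls.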
# [3] = NCI Yeast Anticancer Drug Screen. Data for the sgs1 mgt1 strain (AID 161);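 note: 0% = growth of cultures given vehicle only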; details: S. cerevisiae sgs1 mgt1 strain, hits give high values
# Procedure, shortened: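 Genetically altered yeast, compound exposure, growth inhibition relative to vehicle.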
# [4] = NCI Yeast Anticancer Drug Screen. Data for the cln2 rad14 strain (AID 165);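 note: 0% = growth equal to vehicle treated cultures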; details: S. cerevisiae cln2 rad14 strain, hits give high values
# Procedure, shortened: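 Growth of compound-exposed yeast (cln2 rad14 genotype) measured and expressed as inhibition relative to vehicle.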
# [5] = NCI Yeast Anticancer Drug Screen. Data for the bub3 strain (AID 167); details: S. cerevisiae bub3 mutant strain, hits give high values
# Procedure, shortened: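 Yeast carrying a defined mutation is treated with each compound, and growth is compared with that of vehicle-exposed cells to give inhibition.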
# [6] = NCI Yeast Anticancer Drug Screen. Data for the mlh1 rad18 strain (AID 175); details: S. cerevisiae mlh1 rad18 strain growth inhibition, hits give high values
# Procedure, shortened: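 In this whole-cell yeast screen, a strain with altered DNA damage repair is challenged with compound, and its growth is measured against matched vehicle-treated controls.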
# [7] = at 5.0 µM (retest, dose inferred, filed as 0.5)
# [8] = at 50.0 µM (retest, dose inferred, filed as 5.0)
Compound,"growth inhibition [1, 7]","growth inhibition [1, 8]",growth inhibition ([1]; at 50.0 µM),"growth inhibition [2, 7]","growth inhibition [2, 8]",growth inhibition ([2]; at 50.0 µM),"growth inhibition [3, 7]","growth inhibition [3, 8]",growth inhibition ([3]; at 50.0 µM),"growth inhibition [4, 7]","growth inhibition [4, 8]",growth inhibition ([4]; at 50.0 µM),"growth inhibition [5, 7]","growth inhibition [5, 8]",growth inhibition ([5]; at 50.0 µM),"growth inhibition [6, 7]","growth inhibition [6, 8]",growth inhibition ([6]; at 50.0 µM)
CCc1[nH]c2ccccc2c1N1C(=O)CC2(CCN(Cc3ccccc3)CC2)CC1=O,-4%,1%,32.1%,1%,25%,6.25%,-75%,23%,32.4%,-1%,2%,3.7%,-6%,8%,35.5%,-6%,10%,19.7%
Cc1cc2c(=O)[nH]c(N)nc2nc1C,-7%,11%,-9.45%,1%,-15%,-17.5%,-13%,-13%,-25%,-2%,-5%,15.1%,-5%,3%,-8.85%,-21%,-2%,-21.5%
CN=C1NS(=O)(=O)c2ccccc21,2%,0%,15.8%,8%,1%,-6.15%,4%,-1%,3.4%,0%,2%,19.1%,11%,39%,-0.85%,0%,8%,-2.4%
COc1ccc(/C=C(\C(=O)c2ccc(O)cc2)c2ccccc2)cc1OC,-5%,97% (active),98.5% (active),-9%,97% (active),98% (active),2%,98% (active),96.2% (active),-5%,99% (active),93.7% (active),-4%,98% (active),97.1% (active),0%,99% (active),97.5% (active)
CCCCOC(=O)C#CC(=O)OCCCC,-144%,-114%,99.6% (active),-45%,-46%,99.5% (active),-64%,-40%,99.3% (active),-58%,-65%,99.2% (active),-69%,-71%,99.3% (active),-146%,-105%,99.2% (active)
Clc1cccc(Cl)c1C(Nc1nncs1)Nc1nncs1,0%,85% (active),93.2% (active),-9%,51%,79.8% (active),0%,55%,88.2% (active),8%,42%,72.9% (active),-11%,56%,53%,0%,94% (active),97.3% (active)
O=c1c2ccccc2nc(-c2ccccc2)n1NC(=S)Nc1ccc(Cl)cc1[N+](=O)[O-],-3%,17%,23.1%,-7%,10%,-1.6%,4%,15%,40.6%,8%,14%,-29.4%,-5%,29%,71.4% (active),2%,10%,25.8%
COc1ccccc1NC(=O)C1=C(C)NC(C)=C(C(=O)Nc2ccccc2OC)C1c1ccccc1[N+](=O)[O-],13%,13%,68%,4%,4%,69.1%,2%,2%,60.9%,0%,0%,12%,5%,5%,65.7%,13%,13%,48.4%
Cc1cc(S(=O)(=O)c2ccc(Cl)cc2)nc(S(=O)(=O)c2ccc(Cl)cc2)c1C#N,45%,78% (active),82.1% (active),43%,91% (active),87.2% (active),99% (active),90% (active),85.2% (active),99% (active),91% (active),84.7% (active),99% (active),83% (active),80.4% (active),42%,89% (active),80.2% (active)
CC1=C(C(=O)Nc2cccc(Cl)c2)C(c2ccc([N+](=O)[O-])cc2)C(C(=O)Nc2cccc(Cl)c2)=C(C)N1,44%,44%,57.9%,52%,52%,81.8% (active),34%,34%,65%,32%,32%,79.5% (active),49%,49%,74.7% (active),51%,51%,61.8%
